Test in all cases: DAPPL (digital affinity profiling via proximity ligation, sequencing); 10 mM Tris-HCl pH 7.5, 50 mM NaCl, 1 mM DTT, 4% glycerol, room temperature, 30 min; GST-TFs on glutathione beads, 16-mer random dsDNA library, 0.1% formaldehyde crosslink after washing; high values mean tight binding
One test concerns the target T1, FEV (Homo sapiens, UniProt Q99581 1-238).
T1 sequence: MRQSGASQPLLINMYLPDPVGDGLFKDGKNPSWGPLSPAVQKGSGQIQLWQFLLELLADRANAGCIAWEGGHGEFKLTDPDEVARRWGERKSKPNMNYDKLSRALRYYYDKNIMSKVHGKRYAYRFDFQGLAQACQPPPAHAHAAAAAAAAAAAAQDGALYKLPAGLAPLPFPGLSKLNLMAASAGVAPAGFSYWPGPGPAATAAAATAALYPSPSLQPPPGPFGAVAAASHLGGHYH
The settings on record: protein: recombinant; tags: N-terminal GST; dsDNA, one strand shown. The gist of the method:
(§1)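 A tag-only sample was pooled with DNA-barcoded human transcription factors that had been expressed in yeast as GST fusions and captured on glutathione beads. The pools were incubated for 30 min at room temperature with 200 nmole of a random double-stranded 16-mer DNA library in Tris/NaCl/DTT/glycerol buffer, then washed, crosslinked with 0.1% formaldehyde, proximity-ligated (BsaI/T4 ligase, 1 h, 37 °C), PCR-amplified and sequenced on an Illumina NextSeq500. Binding signal is each hexamer's read frequency for a factor divided by its frequency for the tag-only sample.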

The next test concerns the target ETV5 (Homo sapiens, UniProt P41161 1-510). As to conditions: protein: recombinant; tags: N-terminal GST; dsDNA, one strand shown. In a few lines:
as §1

The next test addresses HSF1 (Homo sapiens, UniProt Q00613 1-529). The settings on record: protein: recombinant; tags: N-terminal GST; chain copies: 3; dsDNA, one strand shown. The gist of the method:
as §1

Another test deals with T2, SPIC (Homo sapiens, UniProt Q8N5J4 1-248).
T2 sequence: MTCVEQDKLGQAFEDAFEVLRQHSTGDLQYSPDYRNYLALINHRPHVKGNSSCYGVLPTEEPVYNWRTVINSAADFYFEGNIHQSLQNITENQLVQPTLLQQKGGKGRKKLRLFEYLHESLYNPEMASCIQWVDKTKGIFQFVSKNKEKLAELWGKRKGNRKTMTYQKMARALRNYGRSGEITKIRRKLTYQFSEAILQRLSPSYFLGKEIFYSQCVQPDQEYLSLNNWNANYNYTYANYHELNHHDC
The settings on record: protein: recombinant; tags: N-terminal GST; dsDNA, one strand shown. In a few lines: as §1

Another test addresses ELF4 (Homo sapiens, UniProt Q99607 1-663). The settings on record: protein: recombinant; tags: N-terminal GST; dsDNA, one strand shown. The gist of the method: as §1
The next test addresses T3, ELK4 (Homo sapiens, UniProt P28324-2 1-405).
T3 sequence: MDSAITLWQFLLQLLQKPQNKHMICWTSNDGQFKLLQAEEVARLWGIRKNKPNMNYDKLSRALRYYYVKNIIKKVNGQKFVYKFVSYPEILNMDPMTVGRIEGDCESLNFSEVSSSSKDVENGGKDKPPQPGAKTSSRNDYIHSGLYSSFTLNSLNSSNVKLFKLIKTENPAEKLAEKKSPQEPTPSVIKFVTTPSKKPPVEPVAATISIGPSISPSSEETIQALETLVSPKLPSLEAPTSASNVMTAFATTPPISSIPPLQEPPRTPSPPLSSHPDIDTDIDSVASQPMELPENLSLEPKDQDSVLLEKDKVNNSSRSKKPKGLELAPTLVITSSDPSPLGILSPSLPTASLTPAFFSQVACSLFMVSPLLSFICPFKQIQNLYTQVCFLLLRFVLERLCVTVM
The settings on record: protein: recombinant; tags: N-terminal GST; dsDNA, one strand shown. In a few lines: as §1

The next test concerns the target T4, ETV2 (Homo sapiens, UniProt O00321 1-342).
T4 sequence: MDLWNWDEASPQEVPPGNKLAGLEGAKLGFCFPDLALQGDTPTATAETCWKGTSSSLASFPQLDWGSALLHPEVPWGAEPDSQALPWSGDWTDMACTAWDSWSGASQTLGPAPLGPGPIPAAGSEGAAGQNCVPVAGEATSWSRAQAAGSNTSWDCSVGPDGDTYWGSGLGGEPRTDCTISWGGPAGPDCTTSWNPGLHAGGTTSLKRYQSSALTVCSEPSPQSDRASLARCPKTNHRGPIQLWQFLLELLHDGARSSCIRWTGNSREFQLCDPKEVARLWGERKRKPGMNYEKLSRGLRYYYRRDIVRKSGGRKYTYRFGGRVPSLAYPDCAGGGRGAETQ
The settings on record: protein: recombinant; tags: N-terminal GST; dsDNA, one strand shown. In a few lines:
as §1

In a further test the target is T5, ELF3 (Homo sapiens, UniProt P78545 1-371).
T5 sequence: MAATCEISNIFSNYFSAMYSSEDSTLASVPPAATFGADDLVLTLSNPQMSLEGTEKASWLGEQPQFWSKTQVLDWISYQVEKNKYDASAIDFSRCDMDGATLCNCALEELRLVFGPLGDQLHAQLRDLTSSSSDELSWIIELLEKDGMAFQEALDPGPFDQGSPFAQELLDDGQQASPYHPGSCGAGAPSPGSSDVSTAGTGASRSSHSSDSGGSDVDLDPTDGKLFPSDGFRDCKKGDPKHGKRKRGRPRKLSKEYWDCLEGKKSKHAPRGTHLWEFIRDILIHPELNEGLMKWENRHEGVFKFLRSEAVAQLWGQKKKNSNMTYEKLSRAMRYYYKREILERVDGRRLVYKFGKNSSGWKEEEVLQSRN
The settings on record: protein: recombinant; tags: N-terminal GST; dsDNA, one strand shown. In a few lines:
as §1

The next test addresses CRX (Homo sapiens, UniProt O43186 1-299). The settings on record: protein: recombinant; tags: N-terminal GST; dsDNA, one strand shown. In a few lines:
as §1

The target in another test is ETV1 (Homo sapiens, UniProt P50549 1-477). As to conditions: protein: recombinant; tags: N-terminal GST; dsDNA, one strand shown. The gist of the method: as §1
The target of the next test is T6, ERF (Homo sapiens, UniProt P50548 1-548).
T6 sequence: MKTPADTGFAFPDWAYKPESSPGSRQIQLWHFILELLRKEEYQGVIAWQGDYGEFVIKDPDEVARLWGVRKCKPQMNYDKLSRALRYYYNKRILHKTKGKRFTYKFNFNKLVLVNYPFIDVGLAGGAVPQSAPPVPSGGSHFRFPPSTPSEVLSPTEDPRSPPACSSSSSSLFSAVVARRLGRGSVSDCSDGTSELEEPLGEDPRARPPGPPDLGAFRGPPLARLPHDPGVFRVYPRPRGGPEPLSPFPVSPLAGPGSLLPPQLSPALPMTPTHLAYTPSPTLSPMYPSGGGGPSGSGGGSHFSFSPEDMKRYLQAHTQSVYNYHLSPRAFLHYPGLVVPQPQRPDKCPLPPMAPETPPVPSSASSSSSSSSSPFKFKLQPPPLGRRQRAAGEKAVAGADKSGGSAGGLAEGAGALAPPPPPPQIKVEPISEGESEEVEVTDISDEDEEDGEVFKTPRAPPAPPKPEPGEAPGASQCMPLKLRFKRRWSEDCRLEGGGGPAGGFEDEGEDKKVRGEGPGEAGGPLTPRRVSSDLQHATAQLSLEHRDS
The settings on record: protein: recombinant; tags: N-terminal GST; dsDNA, one strand shown. The gist of the method: as §1

In another test the target is T7, ETV3L (Homo sapiens, UniProt Q6ZN32 1-361).
T7 sequence: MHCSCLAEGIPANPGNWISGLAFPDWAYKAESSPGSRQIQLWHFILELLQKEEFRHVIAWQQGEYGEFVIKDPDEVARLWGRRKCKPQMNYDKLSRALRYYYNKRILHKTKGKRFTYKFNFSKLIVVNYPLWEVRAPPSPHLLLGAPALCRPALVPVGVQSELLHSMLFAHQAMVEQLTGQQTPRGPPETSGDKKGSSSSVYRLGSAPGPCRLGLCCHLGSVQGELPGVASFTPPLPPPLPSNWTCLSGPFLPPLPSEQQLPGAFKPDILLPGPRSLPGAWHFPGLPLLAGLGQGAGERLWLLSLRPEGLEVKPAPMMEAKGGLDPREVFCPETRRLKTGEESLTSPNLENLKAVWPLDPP
As to conditions: protein: recombinant; tags: N-terminal GST; dsDNA, one strand shown. In a few lines: as §1

The next test deals with T8, ETS2 (Homo sapiens, UniProt P15036 1-469).
T8 sequence: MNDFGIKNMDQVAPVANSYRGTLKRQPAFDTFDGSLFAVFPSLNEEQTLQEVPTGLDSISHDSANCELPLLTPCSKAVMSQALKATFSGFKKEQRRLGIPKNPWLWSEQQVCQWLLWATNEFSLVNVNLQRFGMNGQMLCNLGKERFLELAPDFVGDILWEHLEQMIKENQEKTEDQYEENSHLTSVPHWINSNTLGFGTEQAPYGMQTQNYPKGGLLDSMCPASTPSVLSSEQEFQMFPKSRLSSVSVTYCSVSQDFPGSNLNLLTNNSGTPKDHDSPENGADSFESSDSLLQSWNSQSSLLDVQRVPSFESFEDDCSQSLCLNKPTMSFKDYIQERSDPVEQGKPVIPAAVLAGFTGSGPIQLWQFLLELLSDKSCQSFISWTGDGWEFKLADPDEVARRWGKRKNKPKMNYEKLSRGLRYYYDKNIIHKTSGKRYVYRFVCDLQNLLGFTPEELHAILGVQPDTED
The settings on record: protein: recombinant; tags: N-terminal GST; dsDNA, one strand shown. In a few lines: as §1

Another test addresses T9, SPDEF (Homo sapiens, UniProt O95238 1-335).
T9 sequence: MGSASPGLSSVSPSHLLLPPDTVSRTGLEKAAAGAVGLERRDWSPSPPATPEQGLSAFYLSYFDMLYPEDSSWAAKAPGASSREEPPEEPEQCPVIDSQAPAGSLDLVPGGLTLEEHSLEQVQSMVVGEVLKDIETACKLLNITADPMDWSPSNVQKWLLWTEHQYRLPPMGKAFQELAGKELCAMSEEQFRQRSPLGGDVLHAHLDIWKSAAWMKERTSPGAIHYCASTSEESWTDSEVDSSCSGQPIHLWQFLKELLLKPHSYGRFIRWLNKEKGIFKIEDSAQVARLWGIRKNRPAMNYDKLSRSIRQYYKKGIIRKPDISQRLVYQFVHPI
As to conditions: protein: recombinant; tags: N-terminal GST; dsDNA, one strand shown. The gist of the method: as §1

Another test deals with T10, ETV7 (Homo sapiens, UniProt Q9Y603 1-341).
T10 sequence: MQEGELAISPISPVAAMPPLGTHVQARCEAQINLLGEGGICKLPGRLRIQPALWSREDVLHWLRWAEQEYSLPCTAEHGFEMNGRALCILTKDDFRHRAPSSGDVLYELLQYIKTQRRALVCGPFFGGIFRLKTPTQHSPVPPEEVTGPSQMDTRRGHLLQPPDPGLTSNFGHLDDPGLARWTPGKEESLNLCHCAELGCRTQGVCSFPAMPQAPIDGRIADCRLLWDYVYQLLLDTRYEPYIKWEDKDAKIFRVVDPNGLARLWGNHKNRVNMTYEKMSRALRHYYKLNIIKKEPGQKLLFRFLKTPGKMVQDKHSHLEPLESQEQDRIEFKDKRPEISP
As to conditions: protein: recombinant; tags: N-terminal GST; dsDNA, one strand shown. In a few lines:
as §1

A further test concerns the target T11, ELF5 (Homo sapiens, UniProt Q9UKW6-2 1-255).
T11 sequence: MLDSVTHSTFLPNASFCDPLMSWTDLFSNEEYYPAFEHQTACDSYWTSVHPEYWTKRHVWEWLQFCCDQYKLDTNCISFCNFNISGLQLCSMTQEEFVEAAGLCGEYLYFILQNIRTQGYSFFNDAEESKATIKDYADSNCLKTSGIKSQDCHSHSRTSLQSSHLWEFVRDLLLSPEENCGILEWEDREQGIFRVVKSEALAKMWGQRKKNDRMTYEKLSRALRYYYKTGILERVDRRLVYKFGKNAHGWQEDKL
The settings on record: protein: recombinant; tags: N-terminal GST; dsDNA, one strand shown. In a few lines: as §1

The target of another test is T12, ETV3 (Homo sapiens, UniProt P41162-2 1-143).
T12 sequence: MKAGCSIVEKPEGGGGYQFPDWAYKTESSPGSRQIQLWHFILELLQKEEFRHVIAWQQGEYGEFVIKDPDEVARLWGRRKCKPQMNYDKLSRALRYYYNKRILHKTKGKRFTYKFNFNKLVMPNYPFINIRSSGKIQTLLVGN
The settings on record: protein: recombinant; tags: N-terminal GST; dsDNA, one strand shown. The gist of the method: as §1

For another test, the target named is ETV6 (Homo sapiens, UniProt P41212 1-452). The settings on record: protein: recombinant; tags: N-terminal GST; dsDNA, one strand shown. In a few lines:
as §1

From publication PMC7862700, “An all-to-all approach to the identification of sequence-specific readers for epigenetic DNA modifications on cytosine” come the findings set out here.

Chain of ETV1 (P50549 whole entry): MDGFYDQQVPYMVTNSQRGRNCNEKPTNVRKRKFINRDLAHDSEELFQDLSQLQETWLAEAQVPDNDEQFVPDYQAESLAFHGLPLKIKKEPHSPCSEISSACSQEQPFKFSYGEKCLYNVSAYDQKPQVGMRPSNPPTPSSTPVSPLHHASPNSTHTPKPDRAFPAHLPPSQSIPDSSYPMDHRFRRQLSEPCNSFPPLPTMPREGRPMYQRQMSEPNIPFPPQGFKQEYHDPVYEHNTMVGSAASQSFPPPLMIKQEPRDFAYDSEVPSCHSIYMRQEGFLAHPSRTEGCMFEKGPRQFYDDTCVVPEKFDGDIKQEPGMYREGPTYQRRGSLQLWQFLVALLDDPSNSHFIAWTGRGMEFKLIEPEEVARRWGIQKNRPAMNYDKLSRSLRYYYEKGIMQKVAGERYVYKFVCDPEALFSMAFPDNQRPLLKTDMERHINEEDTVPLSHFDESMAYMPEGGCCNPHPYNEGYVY
Chain of ETV5 (P41161 whole entry): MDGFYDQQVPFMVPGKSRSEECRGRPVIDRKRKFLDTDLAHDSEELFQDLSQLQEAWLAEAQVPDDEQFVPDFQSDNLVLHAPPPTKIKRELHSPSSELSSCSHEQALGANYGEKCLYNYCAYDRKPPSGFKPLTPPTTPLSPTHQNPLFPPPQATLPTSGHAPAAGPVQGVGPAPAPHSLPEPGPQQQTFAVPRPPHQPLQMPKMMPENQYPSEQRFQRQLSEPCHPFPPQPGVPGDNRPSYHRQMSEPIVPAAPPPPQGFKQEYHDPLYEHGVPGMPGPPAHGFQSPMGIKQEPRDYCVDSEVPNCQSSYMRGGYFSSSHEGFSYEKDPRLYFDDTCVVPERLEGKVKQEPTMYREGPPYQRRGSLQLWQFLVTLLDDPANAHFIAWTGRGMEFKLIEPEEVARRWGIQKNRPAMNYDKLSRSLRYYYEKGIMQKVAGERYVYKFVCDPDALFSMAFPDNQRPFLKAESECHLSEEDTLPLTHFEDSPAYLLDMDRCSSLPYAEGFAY
Chain of ELF4 (Q99607 whole entry): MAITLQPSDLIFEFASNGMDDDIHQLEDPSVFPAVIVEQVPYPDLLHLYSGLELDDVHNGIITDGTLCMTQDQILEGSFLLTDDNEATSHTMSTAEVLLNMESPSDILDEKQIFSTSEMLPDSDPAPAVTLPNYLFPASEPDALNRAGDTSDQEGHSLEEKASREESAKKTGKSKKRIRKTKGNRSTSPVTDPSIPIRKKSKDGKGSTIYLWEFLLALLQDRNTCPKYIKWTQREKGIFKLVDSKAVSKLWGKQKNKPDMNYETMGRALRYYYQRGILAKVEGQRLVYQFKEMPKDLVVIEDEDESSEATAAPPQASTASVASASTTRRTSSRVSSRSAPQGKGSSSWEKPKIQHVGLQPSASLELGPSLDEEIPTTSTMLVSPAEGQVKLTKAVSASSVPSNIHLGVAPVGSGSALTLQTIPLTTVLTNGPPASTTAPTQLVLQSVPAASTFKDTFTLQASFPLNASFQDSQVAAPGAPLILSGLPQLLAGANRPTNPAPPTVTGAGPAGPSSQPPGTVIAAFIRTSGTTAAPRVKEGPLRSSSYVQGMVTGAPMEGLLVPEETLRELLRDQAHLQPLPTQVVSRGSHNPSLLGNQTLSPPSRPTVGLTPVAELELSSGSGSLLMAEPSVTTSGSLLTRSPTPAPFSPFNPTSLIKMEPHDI
Chain of ETV6 (P41212 whole entry): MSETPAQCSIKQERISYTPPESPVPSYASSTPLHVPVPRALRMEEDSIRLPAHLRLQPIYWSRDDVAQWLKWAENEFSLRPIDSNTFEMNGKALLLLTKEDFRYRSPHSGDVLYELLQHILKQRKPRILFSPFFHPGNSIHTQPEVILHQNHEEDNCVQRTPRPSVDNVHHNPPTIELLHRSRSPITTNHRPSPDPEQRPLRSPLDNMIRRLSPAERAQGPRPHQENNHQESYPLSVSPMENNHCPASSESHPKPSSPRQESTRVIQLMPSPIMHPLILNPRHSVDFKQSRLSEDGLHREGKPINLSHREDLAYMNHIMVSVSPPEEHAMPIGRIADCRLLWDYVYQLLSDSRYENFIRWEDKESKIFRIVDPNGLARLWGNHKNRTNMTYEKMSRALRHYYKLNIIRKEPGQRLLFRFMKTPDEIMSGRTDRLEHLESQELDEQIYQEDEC
Chain of HSF1 (Q00613 whole entry): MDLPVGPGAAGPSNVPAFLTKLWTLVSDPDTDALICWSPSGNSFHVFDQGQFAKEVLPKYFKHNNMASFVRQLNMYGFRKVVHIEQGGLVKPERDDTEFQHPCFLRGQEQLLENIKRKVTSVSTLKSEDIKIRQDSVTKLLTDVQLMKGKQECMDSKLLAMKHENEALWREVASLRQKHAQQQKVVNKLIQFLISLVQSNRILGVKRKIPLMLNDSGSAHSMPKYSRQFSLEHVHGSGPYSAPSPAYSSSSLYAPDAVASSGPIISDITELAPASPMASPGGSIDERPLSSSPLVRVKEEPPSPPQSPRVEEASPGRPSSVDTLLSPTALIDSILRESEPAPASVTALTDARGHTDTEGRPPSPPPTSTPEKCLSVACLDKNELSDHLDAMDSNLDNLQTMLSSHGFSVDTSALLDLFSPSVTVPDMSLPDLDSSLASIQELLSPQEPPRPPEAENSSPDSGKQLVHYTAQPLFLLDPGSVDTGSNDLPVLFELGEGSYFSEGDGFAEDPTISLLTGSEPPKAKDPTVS
Chain of CRX (O43186 whole entry): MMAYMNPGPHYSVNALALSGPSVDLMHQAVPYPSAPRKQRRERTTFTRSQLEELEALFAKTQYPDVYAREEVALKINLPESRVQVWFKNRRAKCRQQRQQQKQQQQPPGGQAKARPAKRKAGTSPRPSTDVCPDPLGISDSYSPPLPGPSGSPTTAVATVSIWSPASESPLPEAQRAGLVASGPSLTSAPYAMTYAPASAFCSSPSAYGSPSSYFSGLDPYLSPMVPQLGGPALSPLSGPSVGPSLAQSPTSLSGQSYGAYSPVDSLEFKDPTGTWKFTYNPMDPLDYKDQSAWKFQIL

Turning to TTTGAC, the binding signal with FEV is 1.37 fold enrichment (6-mer frequency, TF over GST control); with ETV5, 1.5 fold enrichment (6-mer frequency, TF over GST control); with HSF1, 1.35 fold enrichment (6-mer frequency, TF over GST control); with SPIC, 1.3 fold enrichment (6-mer frequency, TF over GST control); with ELF4, 1.47 fold enrichment (6-mer frequency, TF over GST control); in the test with ELK4 it was 1.41 fold enrichment (6-mer frequency, TF over GST control). In addition, the binding signal in the test with ETV2 was 1.5 fold enrichment (6-mer frequency, TF over GST control); in the test with ELF3, 1.39 fold enrichment (6-mer frequency, TF over GST control); with CRX, 1.37 fold enrichment (6-mer frequency, TF over GST control); with ETV1, 1.42 fold enrichment (6-mer frequency, TF over GST control); with ERF, 1.49 fold enrichment (6-mer frequency, TF over GST control); with ETV3L, 1.35 fold enrichment (6-mer frequency, TF over GST control). Also, the binding signal is 1.33 fold enrichment (6-mer frequency, TF over GST control) with ETS2; 1.48 fold enrichment (6-mer frequency, TF over GST control) in the test with SPDEF; 1.58 fold enrichment (6-mer frequency, TF over GST control) with ETV7; 1.34 fold enrichment (6-mer frequency, TF over GST control) with ELF5; 1.38 fold enrichment (6-mer frequency, TF over GST control) in the test with ETV3; 1.4 fold enrichment (6-mer frequency, TF over GST control) in the test with ETV6.
